Data on nine compounds can be found in PubChem BioAssay (NCI).

Test [1] can be described thus: NCI Yeast Anticancer Drug Screen. Data for the rad50 strain (AID 155).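 Also: 0% = growth of vehicle-only cultures of the same strain.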 The conditions noted are these: S. cerevisiae rad50 strain growth inhibition, hits give high values. In a few lines: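 Yeast carrying a defined DNA repair defect were exposed to test compounds, and growth was compared with vehicle-treated controls to give percent inhibition.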
The nature of test [2]: NCI Yeast Anticancer Drug Screen. Data for the mec2-1 strain (AID 157). The conditions noted are these: S. cerevisiae mec2-1 strain, hits give high values. In a few lines:
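Using mec2-1 yeast: add compound, measure growth, express inhibition versus vehicle-treated cultures.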

A short description of test [3]: NCI Yeast Anticancer Drug Screen. Data for the sgs1 mgt1 strain (AID 161).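 Also: 0% = growth of cultures given vehicle only.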 The conditions noted are these: S. cerevisiae sgs1 mgt1 strain, hits give high values. The gist of the method: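 This yeast growth screen uses a strain with defined DNA-repair lesions; compound-treated growth is compared with vehicle-treated growth.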
Test [4] can be described thus: NCI Yeast Anticancer Drug Screen. Data for the cln2 rad14 strain (AID 165).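 Also: 0% = growth equal to vehicle treated cultures.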 The following applies: S. cerevisiae cln2 rad14 strain, hits give high values. The gist of the method:
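Yeast strain cln2 rad14, bearing defects in cell cycle control and DNA repair, serves as the test system; values reflect growth inhibition compared with vehicle.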

Test [5] is described as follows: NCI Yeast Anticancer Drug Screen. Data for the bub3 strain (AID 167). The following applies: S. cerevisiae bub3 mutant strain, hits give high values. In a few lines: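 Compounds were applied to a genetically altered yeast strain carrying a cell-cycle control defect. Growth inhibition was scored against vehicle-treated controls.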
The nature of test [6]: NCI Yeast Anticancer Drug Screen. Data for the mlh1 rad18 strain (AID 175). The conditions noted are these: S. cerevisiae mlh1 rad18 strain growth inhibition, hits give high values. In a few lines:
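Steps: expose repair-defective yeast to compound; measure growth; express inhibition against vehicle-treated controls.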

Where [7] appears, read: at 5.0 µM (retest, dose inferred, filed as 0.5).
The mark [8] stands for this setting: at 50.0 µM (retest, dose inferred, filed as 5.0).

The structures appear in SMILES notation. Compounds without any hit were thinned out: in the full panel of roughly 79,000, 15% have a hit. Values without a mark were called inactive. Activity calls are given as the source filed them. Rule as the data show it: active = growth inhibition above about 70%; inactive = the rest.

As for `NC(=Nc1ccccc1)c1ccc2c(c1)c1c(n2Cc2ccccc2)CCCC1`, the growth inhibition in test [1] (setting [7]) is -9%; in test [1] (setting [8]), 99% (active); in test [1] (at 50.0 µM), 99.3% (active); in test [2] (setting [7]), -7%; in test [2] (setting [8]) it was 97% (active); in test [2] (at 50.0 µM), 99.2% (active). The growth inhibition in test [3] (setting [7]) is -5%; in test [3] (setting [8]) it was 99% (active); in test [3] (at 50.0 µM), 99.6% (active); in test [4] (setting [7]), -5%; in test [4] (setting [8]) it was 94% (active); in test [4] (at 50.0 µM) it was 94.9% (active). In addition, the growth inhibition is -2% in test [5] (setting [7]); 92% (active) in test [5] (setting [8]); 98.2% (active) in test [5] (at 50.0 µM); -1% in test [6] (setting [7]); 99% (active) in test [6] (setting [8]); 99.7% (active) in test [6] (at 50.0 µM).
For `CCN(CC)Cc1cc(Nc2c3ccccc3nc3c4ccccc4n(C)c23)ccc1O`, the growth inhibition in test [1] (setting [7]) is 0%; in test [1] (setting [8]), 23%; in test [1] (at 50.0 µM), 74.2% (active); in test [2] (setting [7]), 2%; in test [2] (setting [8]), -4%; in test [2] (at 50.0 µM) it was 16.2%. Also, the growth inhibition in test [3] (setting [7]) was -10%; in test [3] (setting [8]), 9%; in test [3] (at 50.0 µM), 30.2%; in test [4] (setting [7]), 0%; in test [4] (setting [8]), 0%; in test [4] (at 50.0 µM), -1.6%. The growth inhibition was -6% in test [5] (setting [7]); 13% in test [5] (setting [8]); 55.3% in test [5] (at 50.0 µM); -10% in test [6] (setting [7]); 0% in test [6] (setting [8]); 42.9% in test [6] (at 50.0 µM).
For the compound `CCn1cnc2[nH]cc(C#N)c2c1=O`, the growth inhibition in test [1] (setting [7]) is -150%; in test [1] (setting [8]), 13%; in test [1] (at 50.0 µM), 7.7%; in test [2] (setting [7]), -50%; in test [2] (setting [8]), -40%; in test [2] (at 50.0 µM) it was -15.1%. Moreover, the growth inhibition in test [3] (setting [7]) is -64%; in test [3] (setting [8]) it was -33%; in test [3] (at 50.0 µM), 5.6%; in test [4] (setting [7]) it was -54%; in test [4] (setting [8]), -46%; in test [4] (at 50.0 µM), 34.2%. In addition, the growth inhibition in test [5] (setting [7]) is -67%; in test [5] (setting [8]), -59%; in test [5] (at 50.0 µM) it was -19.2%; in test [6] (setting [7]), -123%; in test [6] (setting [8]), -86%; in test [6] (at 50.0 µM) it was 36.7%.
As to `NC(=O)NNC(=O)NNC(N)=O`, the growth inhibition in test [1] (setting [7]) was -4%; in test [1] (setting [8]), 9%; in test [1] (at 50.0 µM), 0.95%; in test [2] (setting [7]), -2%; in test [2] (setting [8]) it was 1%; in test [2] (at 50.0 µM), -4.8%. For the same compound, the growth inhibition in test [3] (setting [7]) is 3%; in test [3] (setting [8]) it was 4%; in test [3] (at 50.0 µM), -20.2%; in test [4] (setting [7]), -1%; in test [4] (setting [8]), 3%; in test [4] (at 50.0 µM), 70.8% (active). For the same compound, the growth inhibition in test [5] (setting [7]) was -4%; in test [5] (setting [8]) it was -8%; in test [5] (at 50.0 µM), -3.5%; in test [6] (setting [7]), -3%; in test [6] (setting [8]), 9%; in test [6] (at 50.0 µM), -3.85%.
With `CN(C)C(=S)SC1(CN2CCOCC2)COc2c(Cl)cc(Cl)cc2C1=O` (configuration not stated), the growth inhibition in test [1] (setting [7]) was 1%; in test [1] (setting [8]) it was 97% (active); in test [1] (at 50.0 µM) it was 90.4% (active); in test [2] (setting [7]), 3%; in test [2] (setting [8]), 96% (active); in test [2] (at 50.0 µM), 76.2% (active). The growth inhibition in test [3] (setting [7]) was 3%; in test [3] (setting [8]) it was 97% (active); in test [3] (at 50.0 µM) it was 95.3% (active); in test [4] (setting [7]), 6%; in test [4] (setting [8]), 96% (active); in test [4] (at 50.0 µM), 75% (active). Also, the growth inhibition in test [5] (setting [7]) is 5%; in test [5] (setting [8]), 96% (active); in test [5] (at 50.0 µM) it was 79.3% (active); in test [6] (setting [7]) it was 1%; in test [6] (setting [8]), 97% (active); in test [6] (at 50.0 µM) it was 89.5% (active).
With `CC(NC(=O)OCc1ccccc1)C(=O)NC(Cc1ccccc1)C(=O)OCc1ccccc1` (configuration not stated), the growth inhibition in test [1] (setting [7]) was 1%; in test [1] (setting [8]) it was 5%; in test [1] (at 50.0 µM), -17.6%; in test [2] (setting [7]) it was 37%; in test [2] (setting [8]), 2%; in test [2] (at 50.0 µM) it was -5.05%. Further, the growth inhibition in test [3] (setting [7]) was -2%; in test [3] (setting [8]) it was -1%; in test [3] (at 50.0 µM) it was 22%; in test [4] (setting [7]), 5%; in test [4] (setting [8]) it was 2%; in test [4] (at 50.0 µM) it was 36.6%. Moreover, the growth inhibition in test [5] (setting [7]) was -3%; in test [5] (setting [8]), -7%; in test [5] (at 50.0 µM), -4.4%; in test [6] (setting [7]) it was 1%; in test [6] (setting [8]) it was 7%; in test [6] (at 50.0 µM) it was 6.45%.
For `COc1ccc(/C=C2\CCC/C(=C\c3ccc(OC)cc3)C2=O)cc1`, the growth inhibition in test [1] (setting [7]) was 26%; in test [1] (setting [8]) it was -17%; in test [1] (at 50.0 µM), -5.5%; in test [2] (setting [7]), -9%; in test [2] (setting [8]), -17%; in test [2] (at 50.0 µM), -11.3%. In addition, the growth inhibition in test [3] (setting [7]) is 2%; in test [3] (setting [8]) it was -17%; in test [3] (at 50.0 µM) it was -2.1%; in test [4] (setting [7]) it was -21%; in test [4] (setting [8]) it was -20%; in test [4] (at 50.0 µM), -72.2%. Besides, the growth inhibition in test [5] (setting [7]) was -5%; in test [5] (setting [8]) it was -5%; in test [5] (at 50.0 µM), 1.05%; in test [6] (setting [7]), -8%; in test [6] (setting [8]), -14%; in test [6] (at 50.0 µM), 9.55%.
Turning to `COC(=O)[C@H]1[C@@H](C(C)C)O[C@@H](C(C)C)O[C@H]1C(F)(F)F`, the growth inhibition in test [1] (setting [7]) is -1%; in test [1] (setting [8]), 2%; in test [1] (at 50.0 µM), 86.7% (active); in test [2] (setting [7]), -13%; in test [2] (setting [8]), -25%; in test [2] (at 50.0 µM) it was 92.5% (active). The growth inhibition in test [3] (setting [7]) was -14%; in test [3] (setting [8]) it was -10%; in test [3] (at 50.0 µM) it was 86.6% (active); in test [4] (setting [7]) it was -15%; in test [4] (setting [8]), 1%; in test [4] (at 50.0 µM) it was 88.5% (active). Further, the growth inhibition in test [5] (setting [7]) is -30%; in test [5] (setting [8]), 1%; in test [5] (at 50.0 µM), 88.7% (active); in test [6] (setting [7]), -15%; in test [6] (setting [8]) it was -13%; in test [6] (at 50.0 µM) it was 84.4% (active).
For the compound `OCCN1c2ccccc2Sc2ccc(Cl)cc21`, the growth inhibition was -1% in test [1] (setting [7]); 97% (active) in test [1] (setting [8]); 89.3% (active) in test [1] (at 50.0 µM); -18% in test [2] (setting [7]); 98% (active) in test [2] (setting [8]); 92% (active) in test [2] (at 50.0 µM). In addition, the growth inhibition in test [3] (setting [7]) was -14%; in test [3] (setting [8]), 40%; in test [3] (at 50.0 µM) it was 90.8% (active); in test [4] (setting [7]), 30%; in test [4] (setting [8]), 98% (active); in test [4] (at 50.0 µM), 86.8% (active). Moreover, the growth inhibition in test [5] (setting [7]) was 1%; in test [5] (setting [8]), 97% (active); in test [5] (at 50.0 µM), 91.3% (active); in test [6] (setting [7]), 12%; in test [6] (setting [8]) it was 98% (active); in test [6] (at 50.0 µM) it was 88.5% (active).
